Screening data: PubChem, National Center for Advancing Translational Sciences (NCATS)
This is one part of a sample in which hits are shown more often than they occur.
Shiga inhibitor: blocks Shiga toxin action in Vero cells | AID 2315 | inhibition, % at 38.7 µM | Vero cells, Shiga toxin protein synthesis inhibition reporter | actives 9.2% (n = 290,000); in the data active means inhibition mostly above about 28%, no sharp cut-off; inactive means mostly below about 43%; further: 0% is about no effect
NS1 inh: blocks influenza NS1 protein function; Potency, µM (highest dose often 46.1 µM), inactives show at the top dose activity, positive = more growth; actives 0.4% (n = 270,000); AID 2326; calls by dose curve; further: potency means the concentration at half of the fitted maximal effect; actives are rising curves; nearly all actives have a fitted effect of over 50% in size
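A cell-based growth assay was used: compounds that relieve NS1-induced slow growth of budding yeast raise OD600. Assay medium was yeast nitrogen base with ammonium sulphate and -URA supplement, pH 6.0, with 2% galactose.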
CHX counter: counter-screen for Shiga toxin inhibitors: cycloheximide protein synthesis inhibition; cell reporter, cycloheximide protein synthesis inhibition counterscreen; max response, %; actives 12% (n = 300,000); in the data active means max response mostly above about 13%, no sharp cut-off; inactive means mostly below about 14%; further: read at 38.3 µM for the half of the compounds with a filed dose; 0% is about no effect
LmPK inh: inhibitors of Leishmania mexicana pyruvate kinase; Q27686; purified LmPK, Kinase-Glo ATP luminescence, 1 h; Potency, µM (top dose mostly 57.5 µM), without a hit: at the top dose activity change, negative = inhibition, actives largely listed as inhibitors; actives 0.37% (n = 290,000); further: potency means the concentration at half of the fitted maximal effect; on the % scale 0 is the no-effect control and ±100 the full control effect
Target sequence (Q27686 whole entry, looked up): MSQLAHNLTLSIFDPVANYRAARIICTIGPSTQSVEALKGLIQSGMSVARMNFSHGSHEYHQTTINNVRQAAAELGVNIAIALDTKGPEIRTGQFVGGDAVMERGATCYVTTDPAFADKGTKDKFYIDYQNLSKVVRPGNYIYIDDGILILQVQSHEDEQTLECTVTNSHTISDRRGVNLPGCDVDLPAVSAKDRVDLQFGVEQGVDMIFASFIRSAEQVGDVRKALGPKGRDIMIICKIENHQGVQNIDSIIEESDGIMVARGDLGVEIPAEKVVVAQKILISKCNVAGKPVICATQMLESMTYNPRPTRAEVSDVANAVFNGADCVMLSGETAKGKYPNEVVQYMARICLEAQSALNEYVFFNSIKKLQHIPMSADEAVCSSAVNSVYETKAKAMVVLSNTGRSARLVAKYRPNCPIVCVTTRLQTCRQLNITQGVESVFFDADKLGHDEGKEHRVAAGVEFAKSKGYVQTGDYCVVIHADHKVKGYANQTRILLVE
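0.1 nM LmPK, 0.5 mM PEP, 0.1 mM ADP; 50 mM imidazole pH 7.2, 7 mM MgCl2, 50 mM KCl; 1 h RT. Kinase-Glo luminescence readout, normalized to no-enzyme (full inhibition) and uninhibited wells.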
SARS PLP yeast: blocks SARS-CoV papain-like protease in a yeast assay. S. cerevisiae expressing SARS-CoV PLpro, growth rescue. Potency, µM (series often up to 32.9 µM), inactives show top-dose activity, positive = growth rescue, hits mostly activators. actives 0.19% (n = 330,000). AID 485353; calls by dose curve; further: potency means the concentration at half of the fitted maximal effect; 0% is about no effect; nearly all actives have a fitted effect of over 55% in size
TbPYK inhibitor: inhibitors of Trypanosoma brucei pyruvate kinase; Q57TT1; TbPYK enzyme, Kinase-Glo Plus ATP luminescence, 45 min; Potency, µM (series often up to 76.8 µM), for inactives: at the highest dose activity, negative = inhibition, hits mostly inhibitors; actives 0.12% (n = 410,000); further: potency means the concentration at half of the fitted maximal effect; on the % scale 0 is the no-effect control and ±100 the full control effect; nearly all actives have a fitted effect of over 50% in size
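In this concentration-response screen, enzyme-free wells defined baseline while DMSO plates tracked drift. Each reaction combined TbPYK, substrate, compound and 130 uM ADP for 45 min at room temperature. Kinase-Glo Plus luminescence gave the signal.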
Numbers without * were called inactive; ? = inconclusive; nt = not tested or not shown; + = active, no number. Unless noted, the call rests on the fitted dose curve; in most records, active means well fitted curve in the direction sought with a large enough effect; inconclusive means small, poorly fitted or top-dose-only effect, or another doubt; inactive means no such curve, though single readings can be large; an effect the other way counts as inactive or inconclusive.

SMILES | Shiga inhibitor | NS1 inh | CHX counter | LmPK inh | SARS PLP yeast | TbPYK inhibitor
CC(=O)Nc1ccc(NC(=S)Nc2ccc(F)cc2)cc1 | 20 | nt | -1 | -5% | -2% | -6%
CCCCNC(=O)c1cnn2c(C)c(Cc3c(F)cccc3Cl)c(C)nc12 | nt | nt | nt | nt | nt | 0%
NC(=O)C1(N2CCCCC2)CCN(Cc2ccc(F)cc2)CC1 | -9 | 24% | -3 | 3% | 3% | -1%
Cc1cc(NC(=O)c2cccc(Br)c2)no1 | nt | nt | nt | nt | nt | -9%
Cc1cc(C)n2c(nc3ccccc32)c1C(=O)NN | 18* | 8% | 45* | -4% | -1% | 2%
Cc1cc(=O)oc(C)c1C(=O)OCC(=O)c1ccc(Br)cc1 | 70* | 1% | 24* | 1% | -26% | 2%
Cc1ccc(-c2nc(-c3ccccn3)no2)cc1Cl | 5 | -112% | -1 | 14µM* | -6% | -27%
O=C(NNc1ccc([N+](=O)[O-])cc1)c1ccccc1Cl | 5 | nt | 6 | 1% | -3% | 2%
COc1ccccc1C(=O)CN1C(=O)NC2(CCc3ccccc32)C1=O (configuration not stated) | nt | nt | nt | nt | 4% | 2%
Oc1ccc(/C=N/NC(=S)Nc2cccnc2)cc1 | 81* | 7% | 48* | -17% | -1% | 3%
O=C1C2C3C=CC(C3)C2C(=O)N1CCCCCCN1C(=O)C2C3C=CC(C3)C2C1=O (configuration not stated) | 68* | -2% | 48* | ? | 0% | 11%
CN=c1sc(C(=O)Nc2cccc(Cl)c2)cc(=O)n1C | -17 | -13% | -2 | 2% | 1% | 20µM*
CCC(C)c1ccc(NC(=S)NCc2ccccc2OC)cc1 (configuration not stated) | 39 | -47% | 8 | 0% | -4% | 11%
CN(C(=O)COC(=O)Cc1ccc(Br)cc1)c1c(N)n(Cc2ccccc2)c(=O)[nH]c1=O | nt | nt | nt | nt | nt | -5%
CC(C)c1cc(=O)n2c(nc3ccccc32)[nH]1 | 27 | -24% | 13* | 2% | -4% | -3%
COc1ccc(-n2nc([N+](=O)[O-])c(=NC3CCN(Cc4ccccc4)CC3)n2O)cc1 | 17 | nt | 21 | 6% | -3% | -1%
Cc1ccc(Cl)c2sc(NC(=O)C3=COCCO3)nc12 | 74* | -30% | 27* | -2% | -5% | -4%
O=C(NCC1CCCO1)c1csc(Nc2cccc3ccccc23)n1 (configuration not stated) | 77* | -5% | 41* | 14µM* | 1% | 4%
Clc1ccc(CN2CCCN(Cc3ccc(Cl)cc3)C2c2cc3ccccc3c3ccccc23)cc1 | nt | -14% | nt | nt | nt | nt
Cc1cc(/C=N/NC(N)=S)c(C)n1-c1ccc(Br)cc1 | -8 | nt | 8 | 5% | ? | -6%
O=c1c2sccc2n(Cc2cc(=O)n3ccccc3n2)c(=O)n1-c1ccccc1 | -5 | 9% | 1 | -2% | 15% | 5%
Fc1ccc(-[n+]2nc(Nc3ccccc3)sc2-c2c3ccccc3cc3ccccc23)cc1 | 41* | nt | 32* | 2% | -12% | 1%
O=[N+]([O-])c1ccc(Sc2nc3ccccc3o2)c([N+](=O)[O-])c1 | 55* | -161% | 10 | 5% | -37% | -2%
Cc1ccccc1NS(=O)(=O)c1ccc(C(=O)N2CCCC(C(F)(F)F)C2)cc1 (configuration not stated) | nt | nt | nt | nt | 3% | 3%
COc1ccc(OC)c(NC(=O)Cc2coc3ccc(C(C)C)cc23)c1 | nt | nt | nt | nt | nt | 1%
SMILES | Shiga inhibitor | NS1 inh | CHX counter | LmPK inh | SARS PLP yeast | TbPYK inhibitor
COc1ccc(-n2c(=O)c3c4c(sc3n3c(=S)[nH]nc23)COC(C(C)C)C4)cc1 (configuration not stated) | -10 | 9% | -2 | 0% | 0% | ?
Cc1cccc2c(N=Nc3ccccc3)c(O)[nH]c12 | 57* | 0% | 65* | -1% | 0% | 6%
CCN1CCN(C2=C(NS(=O)(=O)c3ccccc3)C(=O)c3ccccc3C2=O)CC1 | 15 | 8% | 12* | 0% | -2% | -8%
CCOC(=O)COc1ccccc1C1C(C(=O)OC)=C(C)NC2=C1C(=O)c1ccccc12 (configuration not stated) | nt | nt | nt | nt | nt | -7%
COc1ccc(OC)c(NC(=O)N2CCCc3ccccc32)c1 | 30 | -2% | 25* | 5% | -3% | 4%
O=C(CSc1ncn[nH]1)c1ccc(OC(F)F)cc1 | 21 | -2% | 14* | 2% | 0% | -6%
CCC1=NN(C(=O)c2ccccc2O)C(O)(c2ccccc2)C1 (configuration not stated) | 77* | -13% | 31* | 15% | 0% | 3%
COc1cc(/C=N/Nc2ncnc3sc4c(c23)CCC4)ccc1O | 12 | 9% | 8 | 2% | -10% | 1%
C[C@@]12C=Cc3occc3C1CC[C@@]13C[C@@H](CCC12)[C@@](O)(CO)C3 (some centres not stated) | 23 | nt | 0 | nt | nt | nt
COC(=O)c1ccc(NC(=S)Nc2ccc(O)cc2)cc1 | 14 | -4% | 5 | 1% | 0% | -7%
O=c1cc(CSc2nnc(-c3ccccc3)o2)c2ccccc2[nH]1 | 5 | -6% | 10* | 2% | 14% | -3%
COc1ccc(COCC(O)CN2CCN(S(=O)(=O)c3c(F)cccc3F)CC2)cc1OC (configuration not stated) | nt | nt | nt | nt | nt | -3%
Cc1nc2cc(NC(=O)NCc3ccco3)ccc2o1 | 49* | -2% | 17* | -2% | -2% | 0%
Brc1ccccc1OCCCn1cnc2ccccc21 | 52 | -57% | 35* | 0% | 0% | -3%
CC(C)CN1CC(C)C(=O)NC1=S (configuration not stated) | nt | nt | nt | nt | nt | -1%
O=C(NNC(=O)c1cccs1)c1ccc2ccccc2c1 | 51* | 1% | 29* | -5% | -2% | 4%
CCOC(=O)C1(Cc2ccccc2C)CCCN(C(=O)COC)C1 (configuration not stated) | 41* | 1% | 23* | -3% | -5% | 2%
O=C(N/N=C/c1ccccc1F)C(=O)N1CCCCCC1 | 34* | -16% | 24* | 0% | 1% | -4%
Cc1cccc2nc(CSc3nc4[nH]ncc4c(=O)n3-c3ccccc3Cl)cc(=O)n12 | 47 | 0% | 14* | 0% | 29% | 3%
CCc1ccccc1N(C)C(=O)Cn1cnc2sc(C)c(S(=O)(=O)N3CCC(C)CC3)c2c1=O | nt | nt | nt | nt | nt | 2%
Cc1nnc(SCc2nnc(-c3ccccc3Br)o2)s1 | 51 | nt | 24* | 10% | -1% | 4%
COc1ccc(NC(=S)Nc2ccc(C)c(S(=O)(=O)N3CCCCC3)c2)cc1 | 30 | ? | 4 | 1% | 6% | nt
S=C(NC1CCCCC1)N1CCc2[nH]c3ccccc3c2C1 | 44* | -2% | 7 | 2% | 0% | 3%
CCc1ccc(OCC(=O)NCCOc2ccccc2)cc1 | 66 | -94% | 27* | 7% | 1% | -1%
Cc1cc(C)n(Cc2nc3ccccc3n2C)n1 | 11 | -3% | -2 | 0% | 1% | 7%
O=[N+]([O-])c1cccc(OCc2cn3cccnc3n2)c1 | 14 | nt | 20* | -3% | 0% | 6%
COC(=O)c1ccc(NC(=O)Nc2cccc(F)c2)cc1 | 86* | -35% | 54* | 1% | -1% | -6%
